Most compounds without a hit are left out; they make up all but 13% or so of the library.
Pf growth 96h = Primary qHTS for delayed death inhibitors of the malarial parasite plastid, 96 hour incubation; AID 504834, 2011; P. falciparum luciferase reporter growth, 96 h; hit rate 6.9% among 320,000; Potency, µM (top dose mostly 28.7 µM), hits mostly inhibitors
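Delayed-death screen, second-generation endpoint: infected erythrocytes, 2% hematocrit, 0.05% parasitemia final; 96 hours at 37 C, 5% CO2; luciferase detection reagent; luminescence decrease equals reduced growth.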
HCV inh = qHTS Assay for Inhibitors of Hepatitis C Virus (HCV); Huh7.5.1 HCVcc-Cre infection, luciferase reporter, 44 h; Potency, µM (top dose mostly 41.8 µM), usual class: inhibitors; hit rate 3.4% among 340,000
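Antiviral activity was scored by luciferase reporter output from cells infected with HCVcc-Cre (~0.5 moi) in presence of compound, 44 h infection period, cells seeded 1,000/well 4 h prior.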
HCMV inh = qHTS Assay for inhibitors of the human cytomegalovirus (HCMV). HFF cells, HCMV-luciferase reporter, 72 h; active compounds read low. activity change, negative = inhibition, % at 57.5 µM. hit rate 4.5% among 410,000. AID 1259415, 2018; in the data active = activity change below about -60%; inconclusive = no clear call, values can overlap the other calls; inactive = above about -39%
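After 16 h attachment at 37C, HFF cells received test compound and HCMV-luciferase (1 PFU/cell); reporter luminescence read 72 h later, data normalized against buffer-only and known inhibitor Salinomycin.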
Pf growth 48h = Primary qHTS for delayed death inhibitors of the malarial parasite plastid, 48 hour incubation | P. falciparum luciferase growth in erythrocytes, 48 h | Potency, µM (top dose mostly 28.7 µM), hits mostly inhibitors | hit rate 5.9% among 310,000 | AID 504832, 2011
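Firefly luciferase activity from engineered P. falciparum reports growth; inhibitors lower the luminescent signal. Cultures contained 2% hematocrit erythrocytes at 0.1% final parasitemia.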
Hits are given with their value; [ ] = dose if it differs, or a comment. Unless noted, calls come from the whole dose curve; as a rule, active = well fitted inhibition curve with a large enough effect; inconclusive = small, poorly fitted or top-dose-only effect, or another doubt; inactive = no such curve, though single readings can be large or run the other way.

Results for O=[N+]([O-])/C=C/c1c(Cl)cccc1Cl ?
HCV inh: 8.9µM; HCMV inh: inactive

Results for CC(=O)Nc1ccc(Oc2nc(-c3ccccn3)nc3ccccc23)cc1 ?
Pf growth 96h: 12µM; HCV inh: inconclusive; HCMV inh: -102; Pf growth 48h: inconclusive

What do the screens show for `CCNc1ccc(S(=O)(=O)NCCN(C)C)cc1[N+](=O)[O-]`?
Pf growth 96h: inactive; HCV inh: inactive; HCMV inh: inactive; Pf growth 48h: inactive

Results for CC(NC(=O)/C=C/c1ccco1)c1nc2ccccc2n1Cc1ccccc1F (centres undefined) ?
Pf growth 96h: 10.4µM; HCV inh: inactive; HCMV inh: inactive; Pf growth 48h: inconclusive

What do the screens show for `CC(C)Oc1nc(-c2ccccc2O)nc2ccccc12`?
Pf growth 96h: inactive[5.75 µM]; HCV inh: 12.6µM; HCMV inh: inactive; Pf growth 48h: inactive

How did Cc1ccc(S(=O)(=O)c2nnn(CC(=O)Nc3ccccc3C)c2N)cc1 do in these assays?
HCMV inh: inactive

Results for O=C(CSc1cccc2cccnc12)N1CCCC1 ?
Pf growth 96h: inactive[5.75 µM]; HCV inh: 0.71µM; HCMV inh: inconclusive; Pf growth 48h: inactive

What do the screens show for `CCn1c(CCNC(=O)c2ccco2)nc2ccccc21`?
Pf growth 96h: 9.28µM; HCV inh: inconclusive; HCMV inh: inactive; Pf growth 48h: inactive

How did CCOc1cc(S(=O)(=O)N2CCCCC2)ccc1F do in these assays?
HCV inh: inactive; HCMV inh: inactive; Pf growth 48h: inactive

Results for CNC(=S)N/N=C/c1cc(C)n(-c2ccc(Cl)c(Cl)c2)c1C ?
Pf growth 96h: 9.3µM; HCV inh: inconclusive; HCMV inh: -68; Pf growth 48h: 15µM

How did Cc1cc(=O)oc2cc(OC(C)C(=O)NCC3CCC(C(=O)O)CC3)ccc12 (centres undefined) do in these assays?
Pf growth 96h: inconclusive; HCV inh: inactive; HCMV inh: inactive; Pf growth 48h: inactive

What do the screens show for `O=C(N/N=C/c1cccs1)c1cc(-c2ccncc2)nc2ccccc12`?
Pf growth 96h: inconclusive; HCV inh: inconclusive; HCMV inh: -72; Pf growth 48h: inactive

Results for Cc1ccc(C2C=C(c3ccc(Cl)cc3)Nc3nc(NC(=O)c4ccco4)nn32)cc1 (centres undefined) ?
HCMV inh: -62

How did COc1cccc(CNC(=O)C2CCN(S(=O)(=O)N3CCCC3)CC2)c1 do in these assays?
Pf growth 96h: inactive; HCV inh: inconclusive; HCMV inh: inactive; Pf growth 48h: inactive

How did COC(=O)c1sccc1S(=O)(=O)N(CC(=O)Nc1ccccc1F)c1ccccc1 do in these assays?
HCMV inh: inactive

How did Cc1nn(-c2ccccc2)c(C)c1C(=O)OCc1ccc(C#N)cc1 do in these assays?
Pf growth 96h: inactive; HCV inh: 13µM; HCMV inh: inactive; Pf growth 48h: inactive

Results for O=C(c1cc(-c2ccccc2)nc2ccccc12)N1N=C(C(F)F)CC1(O)C(F)F (centres undefined) ?
Pf growth 96h: inactive[5.75 µM]; HCV inh: inactive; HCMV inh: inactive; Pf growth 48h: inactive

How did Cc1ccc(C)c(Cc2c(C)nc3c(C(=O)NCc4ccc5c(c4)OCO5)cnn3c2C)c1 do in these assays?
Pf growth 96h: 10.4µM; HCMV inh: inactive

Results for OC(c1ccccc1)(c1ccccc1)C1CCN(CCCOc2cccc(OC(F)(F)F)c2)CC1 ?
HCMV inh: inactive

How did CCOC(=O)c1ccc[n+](CC(=O)c2ccc(OC)cc2)c1 do in these assays?
Pf growth 96h: inactive; HCV inh: inactive; HCMV inh: inactive; Pf growth 48h: inactive

How did O=C1NC(=Nc2ccc(Cl)cc2)/C(=C/c2ccco2)S1 do in these assays?
Pf growth 96h: inconclusive; HCV inh: inconclusive; HCMV inh: -80; Pf growth 48h: inconclusive

Results for O=C(Nc1ccc(F)cc1F)c1cc(-c2ccccc2O)no1 ?
HCMV inh: inactive

Results for O=C(Nc1ccnn1C1CCN(C(=O)c2c(F)cccc2F)CC1)C1CC1 ?
Pf growth 96h: inactive; HCV inh: inactive; HCMV inh: inactive; Pf growth 48h: inactive

What do the screens show for `CCOc1ccc(C(=O)NNC(=O)CN2C(=O)NC3(CCCC3)C2=O)cc1`?
Pf growth 96h: inactive; HCV inh: inactive; HCMV inh: -102; Pf growth 48h: inactive

Results for Nc1cc(=O)nc(SCC(=O)Nc2ccc(F)cc2)n1-c1cccc(Cl)c1 ?
HCMV inh: inactive

Results for COc1ccccc1NC(=O)C(=O)NCC(c1ccco1)N1CCc2ccccc2C1 (centres undefined) ?
Pf growth 96h: inconclusive; HCV inh: inactive; HCMV inh: inactive; Pf growth 48h: 5.2µM

Source: PubChem BioAssay
